Measured values from PubChem BioAssay (NCATS).
Unmarked numbers belong to inactive results. Calls of active or inactive are those of the source. The call rests on the fitted dose curve; in most records, active means well fitted curve in the direction sought with a large enough effect; inconclusive means small, poorly fitted or top-dose-only effect, or another doubt; inactive means no such curve, though single readings can be large or run the other way.

The compounds below were run against alpha-glucosidase (Oryza sativa, rice) (UniProt Q653V4) (assay: Counterscreen for Glucocerebrosidase Inhibitors: qHTS Assay for Rice alpha-Glucosidase at pH 5.0 (AID 997;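 further: 0% = full activity with enzyme and -100% = basal without enzyme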)). Conditions: rice alpha-glucosidase enzyme activity; series mostly up to 76.9 µM; activity change, negative = inhibition: at the top concentration.
Text: NIH Chemical Genomics Center [NCGC]
NIH Molecular Libraries Screening Centers Network [MLSCN]
PI Name: Zheng, Wei [NIH]
Alpha-glucosidase is responsible for hydrolysis of terminal, non-reducing 1,4-linked alpha-D-glucose residues with release of alpha-D-glucose. It is a lysosomal hydrolase that is required for the degradation of a small percentage (1-3%) of cellular glycogen in human. Deficiency of this enzyme results in glycogen-storage disease type II (GSDII), also referred to as Pompe disease, an autosomal recessive disorder. Structurally normal glycogen is accumulated in lysosomes and cytoplasm in affected patients, primarily in muscle tissues. Excessive glycogen storage within lysosomes may interrupt normal functioning of other organelles and leads to cellular injury. In turn, this leads to enlargement and dysfunction of the entire organ involved (eg, cardiomyopathy and muscle weakness).
It has reported that the improper folding and trafficking of alpha-glucosidase resulted from the genetic mutations may account for a significant number of Prope patients. […] We optimized this alpha-glucosidase assay in 1536-well plate format for identifying the novel small molecule inhibitors with the structures other than the sugar analogs in order to develop the new pharmacological chaperones.
NCGC Assay Protocol Summary:
This is a fluorogenic enzyme assay with 4-methylumbelliferyl-alpha-D-pyranoside as the substrate and rice alpha-glucosidase as the enzyme preparation. Upon the hydrolysis of this fluorogenic substrate, the resulting product, 1. 4-methyllumbelliferone, can be excited at 365 nm and emits at 440 nm which can be detected by a standard fluorescence plate reader. Data were normalized to the controls for basal activity (without enzyme) and 100% activity (with enzyme). In the AC50 values were determined from concentration-response data modeled with the standard Hill equation.
Assay buffer: 50 mM citric acid, 0.005% Tween-20, pH 5.0. (pH 5.0 is an optimal condition for this enzyme assay)
1536-well assay protocol for the human alpha-glucosidase:
(1) Add 2 ul/well of enzyme (4 nM final)
(2) Add 23 nL compounds in DMSO solution. The final titration was 0.7 nM to 77 uM.
(3) Add 1 ul of substrate (400 uM final)
(4) Incubate at room temperature for 20 min.
(5) Add 2 ul stop solution (1M NaOH and 1M Glycine mixture, pH 10)
(6) Detect the assay plate in a ViewLux plate reader (PerkinElmer) with Ex=365 nm and Em=440nm.
Keywords: Alpha-glucosidase, Prope Disease, pharmacological chaperone, chaperone therapy, high throughput screening, alpha-glucosidase inhibitor, MLSMR, MLSCN, NIH Roadmap, qHTS and NCGC

Structure (SMILES) | activity change, negative = inhibition | outcome
C[C@@H]1Cc2cc3c(cc2C(c2ccc(N)cc2)=NN1)OCO3 | -3.98% | 
NC(=O)CN1C[C@@H](O)CC1=O | 0.877% | 
C[C@]12CC[C@H](O)C[C@@H]1CC[C@H]1[C@H]2CC[C@]2(C)[C@H](C(=O)CO)CC[C@@H]12 | -0.216% | 
CC(=O)[C@@H]1CC[C@H]2[C@H]3CC[C@H]4C[C@@H](O)CC[C@]4(C)[C@@H]3CC[C@]12C | -3.12% | 
CCNC(=O)[C@@H]1O[C@@H](n2cnc3c(N)ncnc32)[C@@H](O)[C@H]1O | -1.18% | 
C[C@@H](Cc1ccc(O)cc1)NC[C@@H](O)c1cc(O)cc(O)c1 | -3.44% | 
N[C@H](Cc1ccc(N(CCCl)CCCl)cc1)C(=O)O | -2.91% | 
CCN(CC)c1ncnc2c1ncn2[C@@H]1O[C@@H](COP(=O)(O)OP(=O)(O)C(Br)(Br)P(=O)(O)O)[C@H](O)[C@@H]1O | -3.79% | 
C=CCN1CC[C@]23c4c5ccc(O)c4O[C@@H]2/C(=N/NC(=O)c2ccccc2)CC[C@@]3(O)[C@H]1C5 | -2.06% | 
COC(=O)[C@H](N)CCCN=C(N)N[N+](=O)[O-] | -0.658% | 
Nc1ncnc2c1ncn2[C@@H]1O[C@@H](COP(=O)(O)CP(=O)(O)OP(=O)(O)O)[C@H](O)[C@@H]1O | -3.15% | 
COc1cc([C@@H](O)CN)ccc1O | -1.2% | 
COc1ccc2c(c1)[C@]13CCCC[C@@H]1[C@H](C2)NCC3 | -2.62% | 
COc1ccc2c(c1O)-c1cccc3c1[C@H](C2)N(C)CC3 | 1.63% | 
C[N+]1(C)C2CC(OC(=O)C(CO)c3ccccc3)CC1[C@@H]1O[C@H]21 (some centres undefined) |  | inactive
C[C@]12CC[C@H](O)CC1=CC[C@@H]1[C@H]2CC[C@]2(C)C(=O)CC[C@H]12 | 2.89% | 
CC(C)N[C@@H](C)Cc1ccc(I)cc1 | -2.15% | 
CC(C)C[C@H](NP(=O)(O)O[C@@H]1O[C@@H](C)[C@@H](O)[C@@H](O)[C@H]1O)C(=O)N[C@@H](Cc1c[nH]c2ccccc12)C(=O)O | 1.36% | 
CO[C@@H]1CC=C2CCN3CCC4=C(CC(=O)OC4)[C@]23C1 | 0.657% | 
N[C@H](Cn1ccc(=O)[nH]c1=O)C(=O)O | -2.04% | 

Structure (SMILES) | activity change, negative = inhibition | outcome
O=C(O)[C@H]1[C@H](C(=O)O)[C@H]2CC[C@@H]1O2 | -4.23% | 
C[Se]C[C@@H](N)C(=O)O | 1.83% | 
CCn1cnc2c(Nc3cccc(Cl)c3)nc(N[C@@H]3CCCC[C@H]3N)nc21 | -0.246% | 
Oc1ccc2c3c1O[C@@H]1c4[nH]c5c(c4C[C@@]4(O)[C@@H](C2)N(CC2CC2)CC[C@]314)C[C@]1(O)[C@@H]2Cc3ccc(O)c4c3[C@@]1(CCN2CC1CC1)[C@H]5O4 | -8.52% | 
C[C@@]12CC[C@H]3[C@@H](CC=C4C[C@H](OS(=O)(=O)O)CC[C@]43C)[C@H]1CCC2=O | -0.47% | 
O=C(O)[C@H]1CCN1 | -4.36% | 
C[N+]1(C)CCc2cc3c(cc2[C@@H]1[C@@H]1OC(=O)c2c1ccc1c2OCO1)OCO3 | -2.43% | 
CN1C[C@@H](CS(=O)(=O)N(C)C)C[C@H]2c3cccc4c3c(cn4C)C[C@@H]21 | -0.792% | 
N[C@H](CCl)C(=O)O | -2.12% | 
COc1ccc2c3c1O[C@@H]1C(=O)CC[C@@]4(O)[C@@H](C2)N(CC2CC2)CC[C@]314 | -0.637% | 
C[C@@]12CC[C@H]3[C@@H](CCC4=C(O)C(=O)CC[C@]43C)[C@H]1CCC2=O | -0.0371% | 
C[C@@]12CC[C@H]3[C@@H](CC[C@@H]4C[C@H](O)CC[C@]43C)[C@H]1CC[C@H]2O | 0.347% | 
C#CCN[C@@H](C)Cc1ccccc1 | -2.36% | 
C[C@@H]1O[C@H]1P(=O)(O)O | -2.28% | 
COc1cc(C[C@H](C)N)c(OC)cc1I |  | inactive
CC(=O)OCC1=C(C(=O)[O-])N2C(=O)[C@@H](NC(=O)CCC[C@@H](N)C(=O)[O-])[C@@H]2SC1.[Zn+2] | -1.03% | 
CCCN1CC[C@@H]2c3cc(O)ccc3CC[C@H]21 | -3.29% | 
CC(=O)c1c(O)c(C)c(O)c(Cc2c(O)c3c(c(C(=O)/C=C\c4ccccc4)c2O)OC(C)(C)C=C3)c1O | -6.55% | 
NC[C@H](O)c1cc(O)c(O)cc1F | 0.401% | 
